PubChem BioAssay AID1159580 (chemical genetic matrix, 2015)
“And” between values parts separate entries of the source, which are not always exact repeats. Equal entries are not always repeated. About 2,000 (36%) of roughly 5,500 compounds were called active. Roughly 18% stayed inconclusive and do not appear here. Cut-off read from the data, not from the text of the source: active = normalized growth mostly below about 0.91 (no sharp cut-off); inconclusive = no clear call, values can overlap the other calls; inactive = mostly above about 0.92. Some of the results follow.

Assay: chemical genetic growth profiling, strain panel (AID 1159580);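 note: tested at 20 µM; growth read once vehicle control cultures reached saturation at 30 °C; 1 = growth at the plate median or of vehicle wells; lower values mean less growth of the strain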
Settings: S. cerevisiae deletion strains, growth OD

Measured: normalized growth

CC(C)CCCC(C)[C@H]1CCC2C3CC=C4CC(=O)CC[C@]4(C)C3CC[C@@]21C (stereo not given in full)
active: locus YLR262C, strain YPT6 (second series), stronger effect = lower value 0.855 | locus YLR418C, strain cdc73, stronger effect = lower value 0.753 | locus YNL307C, strain MCK1, stronger effect = lower value 0.842
inactive: locus YAL021C, strain ccr4, stronger effect = lower value 0.976 | locus YAL026C, strain drs2, stronger effect = lower value 0.985 | locus YAL030W, strain snc1, stronger effect = lower value 0.989 | locus YBL061C, strain skt5, stronger effect = lower value 1 | locus YBR009C, strain hhf1, stronger effect = lower value 1.04 | locus YBR021W, strain FUR4, stronger effect = lower value 0.962 | locus YBR023C, strain chs3, stronger effect = lower value 0.988 | locus YBR171W, strain sec66, stronger effect = lower value 0.992 | locus YBR229C, strain ROT2, stronger effect = lower value 0.961 | locus YBR231C, strain swc5, stronger effect = lower value 1.01 | locus YBR279W, strain paf1, stronger effect = lower value 1 | locus YCL011C, strain gbp2, stronger effect = lower value 0.986 | locus YCL016C, strain dcc1, stronger effect = lower value 1 | locus YCL029C, strain bik1, stronger effect = lower value 0.999 | locus YCL061C, strain MRC1, stronger effect = lower value 0.99 | locus YCL069W, strain vba3, stronger effect = lower value 0.994 | locus YCR088W, strain abp1, stronger effect = lower value 0.99 | locus YDL005C, strain med2, stronger effect = lower value 0.99 | locus YDL035C, strain GPR1, stronger effect = lower value 0.953 | locus YDL040C, strain nat1, stronger effect = lower value 0.975 | locus YDL074C, strain BRE1, stronger effect = lower value 0.937 | locus YDL101C, strain DUN1, stronger effect = lower value 0.971 | locus YDL185W, strain tfp1, stronger effect = lower value 0.982 | locus YDL192W, strain arf1, stronger effect = lower value 0.932 | locus YDR001C, strain nth1, stronger effect = lower value 0.99 | locus YDR069C, strain doa4, stronger effect = lower value 1 | locus YDR101C, strain arx1, stronger effect = lower value 1.03 | locus YDR137W, strain rgp1, stronger effect = lower value 0.895 | locus YDR150W, strain NUM1, stronger effect = lower value 0.978 | locus YDR159W, strain sac3, stronger effect = lower value 0.999 | locus YDR162C, strain NBP2, stronger effect = lower value 0.939 | locus YDR195W, strain ref2 1.03 | locus YDR297W, strain sur2, stronger effect = lower value 0.994 | locus YDR318W, strain mcm21, stronger effect = lower value 0.922 | locus YDR334W, strain swr1, stronger effect = lower value 0.968 | locus YDR335W, strain msn5, stronger effect = lower value 0.984 | locus YDR388W, stronger effect = lower value 0.964 | locus YDR392W, strain spt3, stronger effect = lower value 0.932 | locus YDR502C, strain sam2, stronger effect = lower value 0.947 | locus YEL003W, strain gim4, stronger effect = lower value 0.987 | locus YEL037C, strain rad23, stronger effect = lower value 0.986 | locus YEL061C, strain CIN8 (second series), stronger effect = lower value 0.991 | locus YEL061C, strain CIN8, stronger effect = lower value 0.988 | locus YER015W, strain faa2, stronger effect = lower value 0.992 | locus YER016W, strain bim1, stronger effect = lower value 0.987 | locus YER110C, stronger effect = lower value 0.98 | locus YER111C, strain swi4, stronger effect = lower value 0.997 | locus YER155C, strain BEM2 (second series), stronger effect = lower value 1.01 | locus YER155C, strain BEM2, stronger effect = lower value 1.01 | locus YER167W, strain BCK2, stronger effect = lower value 0.993 | locus YFR010W, strain ubp6, stronger effect = lower value 0.991 | locus YGL078C, strain dbp3, stronger effect = lower value 0.98 | locus YGL086W, strain mad1, stronger effect = lower value 0.997 | locus YGL167C, strain pmr1, stronger effect = lower value 0.996 | locus YGL173C, strain kem1, stronger effect = lower value 0.995 | locus YGL227W, strain vid30, stronger effect = lower value 0.995 | locus YGL240W, strain doc1, stronger effect = lower value 1.04 | locus YGL248W, strain PDE1, stronger effect = lower value 0.922 | locus YGL253W, strain hxk2, stronger effect = lower value 0.976 | locus YGR135W, strain pre9, stronger effect = lower value 0.942 | locus YGR252W, strain gcn5, stronger effect = lower value 0.839 | locus YHR013C, strain ard1, stronger effect = lower value 0.989 | locus YHR027C, strain rpn1, stronger effect = lower value 0.987 | locus YHR030C, strain SLT2, stronger effect = lower value 1 and 1.02 | locus YHR079C, strain IRE1 (second series), stronger effect = lower value 0.992 | locus YHR079C, strain IRE1, stronger effect = lower value 0.997 | locus YHR094C, strain hxt1, stronger effect = lower value 0.986 | locus YHR129C, strain ARP1, stronger effect = lower value 0.974 | locus YHR142W, strain chs7, stronger effect = lower value 0.903 | locus YHR200W, strain rpn10, stronger effect = lower value 0.958 | locus YIL066C, strain RNR3, stronger effect = lower value 0.952 | locus YIL073C, strain SPO22, stronger effect = lower value 0.936 | locus YIL125W, strain kgd1, stronger effect = lower value 0.987 | locus YIR030C, strain dcg1, stronger effect = lower value 0.979 | locus YJL092W, strain hpr5, stronger effect = lower value 0.978 | locus YJL095W, strain BCK1 (second series), stronger effect = lower value 0.989 | locus YJL095W, strain BCK1, stronger effect = lower value 0.83 and 1 | locus YJL115W, strain asf1, stronger effect = lower value 0.974 | locus YJL129C, strain trk1, stronger effect = lower value 0.935 | locus YJL134W, strain LCB3, stronger effect = lower value 0.982 | locus YJL154C, strain vps35, stronger effect = lower value 0.993 | locus YJL164C, strain tpk1, stronger effect = lower value 0.95 | locus YJL166W, strain qcr8, stronger effect = lower value 0.986 | locus YJL168C, strain set2, stronger effect = lower value 0.996 | locus YJL187C, strain SWE1 (second series), stronger effect = lower value 0.968 | locus YJL187C, strain SWE1, stronger effect = lower value 1 | locus YJR043C, strain POL32, stronger effect = lower value 0.958 | locus YJR066W, strain TOR1, stronger effect = lower value 0.928 | locus YJR075W, strain HOC1, stronger effect = lower value 0.968 | locus YKL009W, strain mrt4, stronger effect = lower value 0.943 | locus YKL068W, stronger effect = lower value 0.993 | locus YKL085W, strain MDH1 (second series), stronger effect = lower value 0.99 | locus YKL085W, strain MDH1, stronger effect = lower value 0.99 | locus YKL160W, strain elf1, stronger effect = lower value 0.965 | locus YKL190W, strain CNB1, stronger effect = lower value 0.984 | locus YKR001C, strain vps1, stronger effect = lower value 0.914 | locus YKR026C, strain gcn3, stronger effect = lower value 0.993 | locus YKR091W, strain srl3, stronger effect = lower value 0.994 | locus YLL001W, strain dnm1, stronger effect = lower value 0.988 | locus YLL026W, stronger effect = lower value 0.988 | locus YLL041C, strain sdh2, stronger effect = lower value 0.981 | locus YLR027C, strain aat2, stronger effect = lower value 0.981 | locus YLR039C, strain RIC1, stronger effect = lower value 0.696 | locus YLR058C, strain SHM2, stronger effect = lower value 0.967 | locus YLR102C, strain apc9, stronger effect = lower value 0.989 | locus YLR113W, strain HOG1, stronger effect = lower value 0.91 | locus YLR221C, strain rsa3, stronger effect = lower value 0.949 | locus YLR258W, strain gsy2, stronger effect = lower value 1.01 | locus YLR262C, strain YPT6, stronger effect = lower value 0.66 | locus YLR268W, strain sec22, stronger effect = lower value 0.974 | locus YLR320W, strain mms22, stronger effect = lower value 0.999 | locus YLR330W, strain CHS5, stronger effect = lower value 0.985 | locus YLR342W, strain FKS1 (second series), stronger effect = lower value 0.946 | locus YLR342W, strain FKS1, stronger effect = lower value 1.01 | locus YLR357W, strain rsc2, stronger effect = lower value 1.02 | locus YLR370C, strain arc18, stronger effect = lower value 0.99 | locus YLR371W, strain rom2, stronger effect = lower value 0.989 | locus YLR384C, strain iki3, stronger effect = lower value 0.995 | locus YML016C, strain PPZ1, stronger effect = lower value 0.996 | locus YML032C, strain rad52, stronger effect = lower value 0.91 | locus YML120C, strain ndi1, stronger effect = lower value 0.949 | locus YML124C, strain tub3, stronger effect = lower value 0.995 | locus YMR058W, strain fet3, stronger effect = lower value 0.981 | locus YMR078C, strain ctf18, stronger effect = lower value 0.981 | locus YMR125W, strain sto1, stronger effect = lower value 0.985 | locus YMR129W, stronger effect = lower value 1 | locus YMR205C, strain PFK2, stronger effect = lower value 1.03 | locus YMR223W, strain ubp8, stronger effect = lower value 0.925 | locus YMR231W, strain pep5, stronger effect = lower value 1 | locus YMR307W, strain GAS1, stronger effect = lower value 0.875 | locus YNL067W, strain RPL9B, stronger effect = lower value 0.987 | locus YNL071W, strain lat1, stronger effect = lower value 0.978 | locus YNL183C, strain NPR1, stronger effect = lower value 0.937 | locus YNL209W, strain ssb2, stronger effect = lower value 1 | locus YNL233W, strain BNI4, stronger effect = lower value 0.932 | locus YNL248C, strain rpa49, stronger effect = lower value 0.93 | locus YNL250W, strain rad50, stronger effect = lower value 0.965 | locus YNL271C, strain bni1, stronger effect = lower value 0.977 | locus YNL298W, strain CLA4, stronger effect = lower value 0.979 | locus YNL322C, strain KRE1 (second series), stronger effect = lower value 0.99 | locus YNL322C, strain KRE1, stronger effect = lower value 0.991 | locus YNR049C, strain mso1, stronger effect = lower value 0.986 | locus YNR052C, strain pop2, stronger effect = lower value 0.98 | locus YOL006C, strain TOP1, stronger effect = lower value 1.01 | locus YOL012C, strain htz1 1.02 | locus YOL147C, strain pex11, stronger effect = lower value 0.989 | locus YOR001W, strain rrp6, stronger effect = lower value 0.933 | locus YOR061W, strain CKA2, stronger effect = lower value 0.954 | locus YOR069W, strain VPS5, stronger effect = lower value 0.988 | locus YOR070C, strain gyp1, stronger effect = lower value 0.978 | locus YOR080W, strain dia2, stronger effect = lower value 0.996 | locus YOR083W, strain WHI5, stronger effect = lower value 0.944 | locus YOR106W, strain vam3, stronger effect = lower value 0.965 | locus YOR136W, strain idh2, stronger effect = lower value 0.993 | locus YOR144C, strain elg1, stronger effect = lower value 0.993 | locus YOR184W, strain ser1, stronger effect = lower value 0.945 | locus YOR231W, strain MKK1, stronger effect = lower value 0.965 | locus YOR265W, strain rbl2, stronger effect = lower value 0.986 | locus YOR270C, strain vph1, stronger effect = lower value 0.922 | locus YOR290C, strain snf2, stronger effect = lower value 0.959 | locus YOR316C, strain cot1, stronger effect = lower value 0.988 | locus YPL051W, strain arl3, stronger effect = lower value 0.956 | locus YPL078C, strain atp4, stronger effect = lower value 0.951 | locus YPL106C, strain sse1, stronger effect = lower value 1.03 | locus YPL240C, strain hsp82, stronger effect = lower value 0.989 | locus YPL241C, strain CIN2, stronger effect = lower value 0.995 | locus YPL256C, strain CLN2, stronger effect = lower value 1.01 | locus YPR119W, strain clb2, stronger effect = lower value 1 | locus YPR141C, strain kar3, stronger effect = lower value 0.988 | locus YPR163C, strain tif3, stronger effect = lower value 0.977 | locus YPR167C, strain met16, stronger effect = lower value 0.96 | strain wtn01, stronger effect = lower value 1.02
